Screening results (PubChem BioAssay)
SW480 rerep = induces DNA re-replication in SW480 colon adenocarcinoma cells; SW480 DNA re-replication, Hoechst DNA content imaging, 48 h; Potency, µM (highest dose often 46.1 µM), without a hit: at the top dose re-replication activation, most hits filed as activators; hit rate 1.8% among 340,000; AID 624297; further: % of control where 0% means no effect; nearly all actives have a fitted effect of over 55% in size
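Hoechst fluorescence of nuclei (405 nm excitation, 500-530 nm emission) measured by plate-scanning imager after 48 hr compound exposure at 37 C; re-replication scored as increased number of nuclei with elevated intensity.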
RGS4 inh = blocks human RGS4-accelerated GTP hydrolysis | Transcreener GDP fluorescence polarization, RGS4-accelerated GTP hydrolysis | Potency, µM (doses to about 114 µM), without a hit: at the top dose activity change, negative = inhibition, hits mostly inhibitors | hit rate 0.039% among 390,000; further: on the % scale 0 is the no-effect control and ±100 the full control effect; nearly all actives have a fitted effect of over 75% in size
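MLSMR compounds (23 nl, pin-transferred) preincubated 10 min at room temperature with a 500nM (2x) first reagent, then RGS4 at 900nM (2x) plus Transcreener GDP mix added; fluorescence polarization (620/688 nm) read before and after 90 min at 30 °C.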
KB-3-1 cytotox = kills parental KB-3-1 adenocarcinoma cells | KB-3-1 viability, CellTiter-Glo ATP luminescence, 72 h | hit rate 1.4% among 400,000 | Potency, µM (series often up to 46.1 µM), most hits filed as cytotoxic; further: on the % scale 0 is the no-effect control and ±100 the full control effect; nearly all actives have a fitted effect of over 60% in size
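Here the drug-naive KB-3-1 line serves as comparator for MDR sub-line selectivity; cells received compound titrations, 72 h at 37 °C, then CellTiter-Glo readout.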
PTAP TSG101 blk = blocks PTAP/TSG101 interaction to inhibit HIV-1 budding. Q99816. Fluorescence polarization, FITC-PTAP peptide / Tsg101 binding. Potency, µM (series often up to 115 µM), for the others: at the top dose activity change, negative = inhibition, hits mostly inhibitors. 340,000 tested, under 10 active. AID 493005; active means well fitted inhibition curve with a large enough effect in the main read-out, with a control signal flat, not every such curve was filed as active; inconclusive means small, poorly fitted or top-dose-only effect, or effect the other way, or a change in a side signal; inactive means no such curve, though single readings can be large or run the other way; further: % of control where 0% means no effect
Target sequence (Q99816 whole entry, looked up): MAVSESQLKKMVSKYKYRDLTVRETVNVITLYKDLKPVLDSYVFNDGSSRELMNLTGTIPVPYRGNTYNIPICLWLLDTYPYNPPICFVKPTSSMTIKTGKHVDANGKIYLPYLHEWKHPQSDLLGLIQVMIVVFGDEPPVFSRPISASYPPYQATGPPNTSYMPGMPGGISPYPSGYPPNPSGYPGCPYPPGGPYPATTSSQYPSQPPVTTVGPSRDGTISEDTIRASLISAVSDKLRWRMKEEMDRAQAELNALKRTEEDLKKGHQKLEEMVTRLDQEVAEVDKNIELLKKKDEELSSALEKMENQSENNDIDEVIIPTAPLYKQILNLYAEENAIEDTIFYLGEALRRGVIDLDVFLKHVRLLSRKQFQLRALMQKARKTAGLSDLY
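FP read-out: FITC-PTAP peptide, 50 nM final, binding Tsg101 binding domain, 10 uM final; 20 min, r.t.; 10 mM HEPES pH 7.5, 0.15 M NaCl, 0.01% Tween 20, 3 mM EDTA, 0.1 mM TCEP.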
KB-V1 cytotox = kills drug-selected multidrug resistant KB-V1 cells | KB-V1 MDR cells viability, CellTiter-Glo, 72 h | hit rate 3.4% among 400,000 | Potency, µM (highest dose often 46.1 µM), most hits filed as cytotoxic | AID 1347076; further: on the % scale 0 is the no-effect control and ±100 the full control effect; nearly all actives have a fitted effect of over 60% in size
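Luminescent ATP read-out (CellTiter-Glo, 10 min) measures survival of drug-selected KB-V1 MDR cells after 72 h, 37 degrees C compound exposure. Medium: phenol-red-free DMEM, 10% FBS. Values from fitted concentration-response curves.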
MCF10A rereplic = induces DNA re-replication in MCF 10a normal breast cells. MCF 10A DNA re-replication, Hoechst nuclear intensity, 48 h. Potency, µM (highest dose often 46.1 µM), for inactives: at the top dose activity, positive = re-replication, actives largely listed as activators. hit rate 2.9% among 350,000. AID 624296; further: % of control where 0% means no effect; nearly all actives have a fitted effect of over 50% in size
* hit, by the source's call; i = inactive; ? = inconclusive; . = no result given; [ ] = remark or other dose. In the library only some 6.6% were active in any assay of this set; here they are far more common. Unless noted, the call rests on the fitted dose curve; in most records, active means well fitted curve in the direction sought with a large enough effect; inconclusive means small, poorly fitted or top-dose-only effect, or another doubt; inactive means no such curve, though single readings can be large; an effect the other way counts as inactive or inconclusive. Potency means the concentration at half of the fitted maximal effect.

SMILES | SW480 rerep | RGS4 inh | KB-3-1 cytotox | PTAP TSG101 blk | KB-V1 cytotox | MCF10A rereplic
Cc1ccc(Cl)cc1NC(=O)Cn1nnc2sc3c(c2c1=O)CCC(C(C)(C)C)C3 (configuration not stated) | . | -14% | i | . | i | .
CCN1CCC(NCCc2ccc(F)cc2)CC1 | -3% | -5% | i | -2% | i | 18µM*
O=C(CS(=O)c1ccc(C(F)(F)F)cc1[N+](=O)[O-])Oc1ccc(Cl)cc1 (configuration not stated) | ? | -37% | ? | -2% | i | 13µM*
O=C(Oc1cccccc1=O)c1ccccc1 | 18µM* | -27% | i | -1% | ? | ?
CCOC(=O)c1cc(-c2ccc(OC)cc2)n(CCC(=O)NCCc2ccc(OCC)c(OCC)c2)c1C | . | 2% | . | . | . | .
CCN(CC)CCNC(=O)c1ccc(NC(=O)c2cccc(S(=O)(=O)N(C)C3CCCCC3)c2)cc1 | 74% | -6% | i | -5% | i | -6%
Cc1cccc(COc2ccc(-c3cc(C(F)(F)F)n4nc(C)cc4n3)cc2)c1 | . | -17% | i | . | i | .
COc1ccccc1OC(=O)CCN1c2ccccc2Sc2ccccc21 | -2% | -15% | i | 1% | i | 3%
COc1ccc2c(c1)c1c(c(=O)n(-c3cc(Cl)ccc3C)c(=O)n1CC(=O)N1CCCC1)n2C | . | -1% | i | . | i | .
O=C(O)CCCC(=O)Nc1nncs1 | -3% | 11% | i | 1% | i | -5%
CCOC(=O)c1ccc(S(=O)(=O)N2CCN(C)CC2)cc1 | -22% | 14% | i | -2% | i | 5.2µM*
Oc1cccc(CN2CCN(c3ncc(Cc4ccccc4)cn3)CC2)c1 | . | . | i | . | ? | .
Cc1ccc(S(=O)(=O)c2cccc(S(=O)(=O)N3CCCC3)c2)cc1S(=O)(=O)N1CCCC1 | -1% | 50% | 21µM* | -7% | 2.6µM* | 13%
CN(C)CC[C@@](O)(c1ccccc1)c1ccccc1Cl | -3% | . | . | . | . | -1%
CCOC(=O)c1ccc(NCc2ccc(N(C)C)cc2)cc1 | -2% | -20% | i | -5% | i | 0%
CCOCCCNC(=O)/C=C1\Sc2ccccc2N(Cc2ccccc2F)C1=O | ? | 10% | i | 2% | i | 7.3µM*
O=C(N/N=C\c1ccc([N+](=O)[O-])s1)c1cncc(Br)c1 | 5.8µM* | 14%[11.4 µM] | 5.8µM* | -8% | i | 7.3µM*
O=C(O)c1ccc(Oc2nc3ccccc3s2)cc1 | 2% | 19% | i | 2% | i | 21%
CCNc1ccc(Br)cc(C(=O)/C=C/c2ccccc2Cl)c1=O | ? | ? | ? | 3% | 23µM* | ?
CCCCC(CC)CN=C(N)NC(N)=NCCCCCCN=C(N)NC(N)=NCC(CC)CCCC (configuration not stated) | ? | ? | ? | -1% | ? | 12µM*
COc1ccc(CN2C(=O)c3cccc4cccc2c34)cc1F | ? | -35% | i | -2% | ? | 21µM*
COc1ccc(NS(=O)(=O)c2ccc3ccccc3c2)c2ncccc12 | 15µM* | 11% | ? | -5% | i | ?
CCOC(=O)C1=C(c2ccccc2)NC(N)=NC1c1ccc(OCc2ccc(C(=O)OC)cc2)cc1 (configuration not stated) | ? | 3%[11.4 µM] | ? | -6% | ? | 18µM*
CCC(C)Sc1cccc(-c2nc3cnccn3c2NC2CCCCC2)c1 (configuration not stated) | ? | -7% | ? | . | ? | 18µM*
CC(OC(=O)/C=C/c1ccco1)C(=O)Nc1cccc([N+](=O)[O-])c1 (configuration not stated) | ? | -3% | ? | -3% | 18µM* | 6%
CC(=O)c1c(C)nc(-c2ccccc2)nc1NC(=O)C(C)C | -5%[9.22 µM] | -3% | i | -4% | i | 3%
O=C1CCCC2=C1C(c1ccc(O)c(O)c1)c1c(ccc3ncccc13)N2 (configuration not stated) | 2% | -38% | i | -2% | i | 1%
O=C(Nc1ccc2nc(-c3cccs3)c(-c3cccs3)nc2c1)N1CCCCC1 | . | -6% | i | . | i | .
NC(=O)CSc1ccc2nnc(-c3ccncc3)n2n1 | . | -11% | i | . | i | .
CCC(C)NC(=O)C1CCN(C(=O)c2ccc(-n3ccc4ccccc43)s2)CC1 (configuration not stated) | . | 11% | i | . | i | .
